Structures can show the parent of a compound that is named as a salt.
The molecules below were run on FB (assay: Euclidean distance of Cell Painting phenotypic profile (signed KS, 77 features) to DMSO centroid (dimensionless distance); 5 or 10 uM (library dependent); higher = stronger phenotypic change vs DMSO (phenoactivity)). Conditions: 48 h.
Procedure, shortened: (§1)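 Phenoactivity is computed as Euclidean distance to the median vehicle profile. The profiles, drawn from 77 Harmony features scored as signed Kolmogorov-Smirnov statistics versus same-plate vehicle wells, were corrected for plate position, correlation-weighted and replicate-averaged at the top dose. Stained cells were imaged confocally at 20X (9 fields/well) after 48 h with library compounds at 10 or 5 uM, 0.1% DMSO final, in five cancer lines and a healthy fibroblast line.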
`Nc1ccc(-c2ccc3ncc4ccc(=O)n(-c5cccc(C(F)(F)F)c5)c4c3c2)cn1` [Torin 2] showed an Euclidean distance of 1.45. In the case of `O=C1OC(c2ccc(O)cc2)(c2ccc(O)cc2)c2ccccc21` [Phenolphthalein], the Euclidean distance is reported as 0.979. `CS(=O)(=O)Nc1ccc([N+](=O)[O-])cc1Oc1ccccc1` [Nimesulide] gave an Euclidean distance of 1.03. In the case of `CC1=CC[C@@](O)(C(C)C)CC1` [Terpinen-4-ol], the Euclidean distance is reported as 0.873. With `CC(C)c1ccc2oc3nc(N)c(C(=O)O)cc3c(=O)c2c1` [Amlexanox] the Euclidean distance was 0.891. `CCCCC(C)(O)C/C=C/[C@H]1[C@H](O)CC(=O)[C@@H]1CCCCCCC(=O)OC` (mixture of isomers) [Misoprostol] was tested, and the Euclidean distance was 1.07. `CS(=O)(=O)c1ccc([C@@H](O)[C@@H](CO)NC(=O)C(Cl)Cl)cc1` [Thiamphenicol] was tested, and the Euclidean distance was 1.08.

Each molecule was assayed on HEPG2 in the same assay as above. Conditions: 48 h.
Procedure, shortened: as §1
In the case of `O=C(O)c1cc(/N=N/c2ccc(S(=O)(=O)Nc3ccccn3)cc2)ccc1O` [Sulfasalazine], the Euclidean distance is reported as 0.963. `CO[C@H]1C[C@H](O[C@@H]2/C(C)=C/C[C@@H]3C[C@@H](C[C@]4(CC[C@H](C)[C@@H](C5CCCCC5)O4)O3)OC(=O)[C@@H]3C=C(C)/C(=N/O)[C@H]4OC/C(=C\C=C\[C@@H]2C)[C@]43O)O[C@@H](C)[C@@H]1O` [Selamectin] showed an Euclidean distance of 0.681. For `Cc1cc(C(C)Nc2ccccc2)c2nc(N3CCOCC3)cc(=O)n2c1` (stereo not drawn), the Euclidean distance was 1.29. With `CC(C)N1CCN(Cc2cnc(-c3cc(-c4cccc5[nH]ccc45)cc4[nH]ncc34)o2)CC1` the Euclidean distance was 3.14. `COc1ccc(C2=N[C@@H](c3ccc(Cl)cc3)[C@@H](c3ccc(Cl)cc3)N2C(=O)N2CCNC(=O)C2)c(OC(C)C)c1` [Nutlin-3] was tested, and the Euclidean distance was 2.58. `CN(C)c1ccc(O)c2c1C[C@H]1C[C@H]3[C@H](N(C)C)C(O)=C(C(N)=O)C(=O)[C@@]3(O)C(O)=C1C2=O` [Minocycline HCl] was tested, and the Euclidean distance was 0.637. `Oc1cccc(O)c1` [Resorcinol] showed an Euclidean distance of 1.33. With `CCOC(=O)[C@H](CCc1ccccc1)N[C@@H](C)C(=O)N1[C@H](C(=O)O)C[C@H]2CCCC[C@@H]21` [Trandolapril] the Euclidean distance was 0.562. `C=CC(=O)Nc1cc(Nc2nccc(-c3cn(C)c4ccccc34)n2)c(OC)cc1N(C)CCN(C)C` [Osimertinib (AZD9291)] showed an Euclidean distance of 5.16. `Cc1ccc(CNc2ncnc3ccc(-c4ccc(CO)o4)cc23)o1` showed an Euclidean distance of 2.04. `O=C(O)CC[C@H]1CC[C@@](c2cc(F)ccc2F)(S(=O)(=O)c2ccc(Cl)cc2)CC1` was tested, and the Euclidean distance was 1.76. In the case of `O=c1[nH]cc(F)c(=O)[nH]1` [Fluorouracil (5-Fluoracil. 5-FU)], the Euclidean distance is reported as 2.13. Molecule `C[N+]1(C)[C@@H]2C[C@@H](OC(=O)C(O)(c3cccs3)c3cccs3)C[C@H]1[C@@H]1O[C@@H]12` [Tiotropium Bromide hydrate] has an Euclidean distance of 0.978. Molecule `Cc1onc(-c2c(F)cccc2Cl)c1C(=O)N[C@@H]1C(=O)N2[C@@H]1SC(C)(C)[C@@H]2C(=O)O` [Flucloxacillin sodium] has an Euclidean distance of 0.664. `Cc1csc(-c2nnc(Nc3ccc(Oc4ncccc4-c4ccnc(N)n4)cc3)c3ccccc23)c1` showed an Euclidean distance of 2.61. In the case of `COc1cc2c(cc1OC)[C@H]1C[C@@H](OC(=O)[C@@H](N)C(C)C)[C@H](CC(C)C)CN1CC2` [Valbenazine tosylate], the Euclidean distance is reported as 0.752. `FC(F)c1nc2ccccc2n1-c1nc(N2CCOCC2)nc(N2CCOCC2)n1` gave an Euclidean distance of 2.24. For `COc1ccc(-c2ccc3cc(C(=O)O)ccc3c2)cc1C12CC3CC(CC(C3)C1)C2` [Adapalene], the Euclidean distance was 1.73. For `COc1cc2ncnc(Nc3cccc(Cl)c3F)c2cc1OC(=O)N1CCN(C)C[C@H]1C`, the Euclidean distance was 0.691. `Nc1ccc(S(=O)(=O)Nc2ncccn2)cc1` [Sodium sulfadiazine] was tested, and the Euclidean distance was 0.727. Work on `CC(C)COCC(CN(Cc1ccccc1)c1ccccc1)N1CCCC1` (stereo not drawn) [Bepridil hydrochloride] yielded an Euclidean distance of 1.94. With `Oc1nc(-c2ccc(C(F)(F)F)cc2)nc2c1CSCC2` the Euclidean distance was 0.766. `CCn1cc(C(=O)O)c(=O)c2cc(F)c(N3CCN(C)CC3)cc21` [Pefloxacin Mesylate] was tested, and the Euclidean distance was 1.02. Molecule `COc1ccc2[nH]cc(CCNC(C)=O)c2c1` [Melatonin] has an Euclidean distance of 0.681. `Cc1ccc(C(=O)Nc2ccc(CN3CCN(C)CC3)c(C(F)(F)F)c2)cc1C#Cc1cnc2cccnn12` showed an Euclidean distance of 4.93. In the case of `CNC(=O)c1cc(Oc2ccc(NC(=O)Nc3ccc(Cl)c(C(F)(F)F)c3)cc2)ccn1` [Sorafenib], the Euclidean distance is reported as 2.93.

From the supplement of paper PMC10127200
